Out of some 330,000 compounds screened, about 7,300 (2.2%) were called active. The sample as a whole holds a higher share of actives than the screen did. A number with no mark means an inactive call.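 Rule for the calls: active = inhibition of at least 40%; inactive = the rest.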

The nature of the assay: growth inhibition of tim10-1 ts yeast – luminescence, uHTS, primary screen (AID 463190).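 Note: mutant grown at 25 °C; 0% = DMSO wells with yeast and 100% = wells holding no yeast.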 The following applies: S. cerevisiae tim10-1 ts strain growth, BacTiter-Glo, 24 h; at 20 µM; active compounds read high.
As for `COc1ccc(C(=O)NC2(C(F)(F)F)NC(=O)N(CCCc3ccccc3)C2=O)c(OC)c1OC` (centres undefined), the inhibition (in general, the change of the read-out against control, counted positive when it falls) was 22.9%. To `CC(=O)Cc1nsc(NC(=O)c2ccc(Cl)cc2Cl)n1` belongs 36.5%; to `COc1ccc(/C=C2\SC(=S)N(CCC(=O)Nc3cccc(C(=O)O)c3)C2=O)cc1OC`, 21.8%. The value for `COc1ccc(OC)c(C(O)c2nc3ccccc3n2C)c1` (centres undefined) was 12%. To `Cc1ccc(C(=O)/C=C/c2c(C)nn(-c3ccccc3)c2Cl)cc1` belongs 42.7% (active); to `O=C(CSc1ccc(-c2ccco2)nn1)Nc1cccc(F)c1`, 3.73%.

In the case of `COc1ccc(-c2oc3ncn(Cc4ccco4)c(=N)c3c2-c2ccc(OC)cc2)cc1`, the inhibition is 41.7% (active).

As for `CC(C)C(O)C1CCN(Cc2nc(Cc3ccccc3Cl)no2)CC1` (centres undefined), the inhibition is 15.8%. Regarding `COCCNc1nc(-n2nc(C)cc2C)nc2sc3c(c12)CCCC3`, the inhibition was 30.3%. To `O=C(O)CSC(NC(=O)c1cccnc1)(C(F)(F)F)C(F)(F)F` belongs -2.15%; to `CC(=O)O[C@H]1c2ccccc2-c2ccccc2[C@@H]1OC(C)=O`, 4.4%; to `Cc1cccc(CN2CCC(CNC(=O)Nc3ccc(F)c(Cl)c3)CC2)c1`, 41.3% (active). Regarding `CCOC(=O)C1CCN(CCC(=O)Nc2cccc(C)c2)CC1`, the inhibition was 11.5%. With `COc1cc(SC)ccc1C(=O)NNC(=O)C1COc2ccccc2O1` (centres undefined), the inhibition is 5.41%. For the molecule `O=C(NCc1ccccc1Cl)C1CCC(CNc2c(N3CCCCC3)c(=O)c2=O)CC1` (centres undefined), the inhibition is -8.66%.

Turning to `O=c1cnnc(Nc2ccccc2F)[nH]1`, the inhibition was -10.8%. With `C[C@@H](NC(=O)OC(C)(C)C)c1nnc(S(=O)(=O)Cc2ccccc2)o1`, the inhibition was 45.1% (active). The value for `CCOC(=O)c1cc(C#N)c(N2CCCCC2)nc1-c1ccccc1` was -4.08%; that for `Cn1c(=O)c2c(ncn2CC(COCc2ccccc2Cl)OCc2ccccc2Cl)n(C)c1=O` (centres undefined) was 19.9%. The value for `COC(=O)c1cc2c(ccn2C)n1C` was -6.2%; that for `Cc1ccc(CNC(=O)Cc2cn(C)c3ccccc23)cc1` was 27.3%. Regarding `Cc1cc(C)c([N+](=O)[O-])cc1-c1ccc(/C=N/NC(=O)c2nonc2N)o1`, the inhibition was -16.4%. To `CC1(C)CCSC(/C=C/c2ccccc2)=N1` belongs 44.4% (active).

Take `CCN(C(=O)COC(=O)c1ccccc1O)c1cccc2ccccc12`: the inhibition was 24.2%. To `CCOC(=O)c1nnn(-c2nonc2-n2cccc2)c1CN1CCOCC1` belongs 23.2%; to `COc1ccc(CN2C(=O)C(C)S/C2=N/N=C/c2ccco2)cc1` (centres undefined), 19.3%. The value for `COc1cc2sc(C)nc2cc1C` was 13.3%; that for `Cc1nn(Cc2ccc(Cl)c(Cl)c2)c(C)c1NC(=O)c1cc(C2CC2)on1` was 57% (active). Regarding `CC1CCCCN1CC(=O)NCc1ccc2c(c1)OCO2` (centres undefined), the inhibition was 4.67%. `CC(=O)Oc1ccc2c(=O)oc(-c3ccc([N+](=O)[O-])cc3)nc2c1`: the inhibition was 22.6%. The value for `CCCCCCC(=O)Nc1nc(C)c(-c2csc(Nc3cccc(OC)c3)n2)s1` was 14.8%; that for `C=CCNC(=S)NNC(=O)COc1c(Cl)cc(Cl)cc1Cl` was 37.3%. To `C=CCn1c(SCc2c(C(=O)OC)sc(N)c2C(=O)OC)nnc1-c1ccc(Cl)cc1` belongs 15.3%; to `COc1ccccc1Nc1ncnc2c1oc1ccccc12`, 3.5%; to `CCCCN1C(=S)NC[C@@H]1C(C)CC` (some centres undefined), 20.5%.

Take `CCOC(=O)c1ccc(N=C2SC(C(=O)NC)CC(=O)N2CCc2ccccc2)cc1` (centres undefined): the inhibition is 8.86%. The value for `C=CC[C@@H](CC(=O)NCCO)C(=O)N[C@H](C)COC(=O)[C@@H](CC=C)CC(=O)OC(C)(C)C` was -5.11%; that for `CCCCCCCCCCCCCCCC(=O)OC/C=C(C)/C=C/C=C(C)/C=C/C1=C(C)CCCC1(C)C` was 40.7% (active). Regarding `Cc1nc(Cl)c2oc3ccccc3c2n1`, the inhibition is 0.846%. The value for `CCOC(=O)C1CCCN(S(=O)(=O)c2ccc3c(c2)C(C)(C)C(=O)N3C)C1` (centres undefined) was -10.8%; that for `COc1ccccc1NC(=O)C1=C(C)Nc2nnnn2C1c1cccc(Br)c1` (centres undefined) was 42.4% (active); that for `Cc1c(C(=O)O)nnn1-c1nonc1N` was 3.56%. The value for `O=C(CCNC(=O)c1ccccc1)Nc1nc2ccccc2s1` was -11%. To `CC(C)CCN1CCC(C)(NC(=O)c2ccccc2)C1=O` (centres undefined) belongs 10.4%; to `Cc1cccc(N=Nc2c(O)[nH]c3ccc(F)cc23)c1`, 43.6% (active); to `Cc1ccccc1NC(=O)NCC1CCN(Cc2cccc(Cl)c2)CC1`, 4.31%. As to `COc1ccc(Cn2c(-c3ccc(Cl)cc3)c[n+]3ccccc23)cc1`, the inhibition was 48.6% (active). The value for `CCC(=O)Nc1ccc(S(=O)(=O)Nc2c(NC)c3ccccc3oc2=O)cc1` was 27%. On to `CCOC(=O)c1cc(-c2ccccc2C)n(Cc2cc(C)no2)n1`, for which the inhibition was 9.65%. To `CCOC(=O)c1csc(CCNC(=O)c2oc3c(Cl)cc(C)cc3c2C)n1` belongs 19.2%; to `CCn1c(Cc2ccccc2)nnc1SCc1nc2ccccc2c(=O)[nH]1`, 8.33%. The value for `Cn1c(-c2sc3cc(C(F)(F)F)cnc3c2-c2ccccc2)n[nH]c1=S` was 18.5%; that for `COC(=O)C1=C(C)N=C2SC(C)C(=O)N2C1/C=C/c1ccccc1` (centres undefined) was 19%.

Consider `Cc1noc(C)c1CCC(=O)N1CCCC(CO)(Cc2ccccc2)C1` (centres undefined), for which the inhibition was -14.1%. Regarding `CCN(Cc1ccccc1)C(=O)CCS(=O)(=O)c1ccc2c(c1)oc(=O)n2C`, the inhibition is -13%. On to `CCN1C(=O)[C@@H]2[C@@H](c3ccc(-c4cccc(Cl)c4)cc3)N3CCC[C@@]3(C(=O)OC)[C@@H]2C1=O`, for which the inhibition was 30.1%. The value for `CCCCn1c(SCC(=O)N2CCOCC2)nc2c1c(=O)n(C)c(=O)n2C` was 0.276%; that for `CN1C(=O)[C@H]2[C@@H](/C=C/c3ccccc3)N3C(=O)CN(Cc4ccc(-c5ccccc5)cc4)C(=O)[C@@]3(C)[C@H]2C1=O` was 1.58%.

Regarding `CC(C)Oc1ccc(C(CC(=O)N2CCOCC2)C(C)C)cc1` (centres undefined), the inhibition was 1.61%.

Source of the values: PubChem BioAssay AID463190 (Sanford-Burnham Center for Chemical Genomics, 2010).
